We go through 20 compounds from ChEMBL document CHEMBL3988442, “University of Dundee, Small-Polar-MMV Screening Library” (2021).

The experiment addresses AMP-activated protein kinase, AMPK (Homo sapiens) (UniProt P54646+O43741+P54619+Q9UGJ0+Q9Y478+Q13131+Q9UGI9). The experiment is described as follows: AMP-dependent Kinase enzyme assay. An in vitro enzyme assay that detects ADP turnover that is directly proportional to AMPK activity. This uses naive AMPK that is activated during the assay with MK-8722. On the set-up: scale not given: direction of the effect not stated beside the values. The format is functional. The settings on record: 30 µM.
For the compound `c1cc(CNCc2ccc(-n3cncn3)nc2)cc(OC2CCCC2)c1`, the Percent Effect is 9.46%.
For `CC(N)C(=O)N1CCC(Oc2cccc(C(F)(F)F)c2)CC1` (stereo not given), the Percent Effect is -2.71%.
On to `COc1ncccc1-c1cc(C(=O)NC2CC2)ccn1`, for which the Percent Effect is -1.79%.
Under `Cc1nc2c(c(NCCc3nccs3)n1)CCN(CC1CC1)CC2` stands 6.45%; under `Cc1cc(C)n(C2CN(CCC(=O)NCCc3ccccc3)C2)n1`, 2.98%; under `Cc1ccccc1SCC(=O)N[C@H]1CC[C@H](n2cnnc2)CC1`, 1.98%.
Under `COC(=O)c1cccc(C(=O)N(CCC#N)CC(C)(C)C)c1` stands 2.62%; under `C[C@@H]1CN(Cc2cc3ccccc3n2C)CC[C@]1(C)O`, 5.04%; under `COC(=O)Cn1c(C)cc(=O)c2cc(F)ccc21`, 1.38%.
Under `Cc1ncoc1C(=O)N1CCCC(c2ccc3c(N)nn(C)c3n2)C1` (stereo not given) stands 11.4%; under `COc1ccc(OC)c(C(=O)Nc2cccnc2-n2cncn2)c1`, 2.13%.
As for `COc1ccc2c(c1)OCC(CNC1CCc3ncnn3C1)=C2` (stereo not given), the Percent Effect was 7.82%.
To `CCc1ccc2nc(-c3cnn(C)c3)cc(C(=O)N3CCOCC3)c2c1` belongs 8.54%; to `CC(C)c1nc(CN(C)Cc2ncccc2C(=O)O)cs1`, 4.59%; to `CC(C)OCCCNC(=O)CN1CCN(c2nccs2)C(C)C1` (stereo not given), 13.6%.
To `O=C1NCCN(C(=O)CCN2CCCO2)C1c1cccc(F)c1` (stereo not given) belongs -5.73%; to `CC(C)Cc1cc(CNC(=O)c2ccccc2C2CCNC2)no1` (stereo not given), 3.3%; to `CCOCCC(=O)N1CCCC(c2cc(C(F)(F)F)[nH]n2)C1` (stereo not given), 0.822%.
In the case of `CCn1nc(C)cc1C(=O)N1C[C@@H](CN(C)C)[C@@H](CO)C1`, the Percent Effect was 0.455%.
For `Cc1cnn(CCCNC(=O)NCCS(=O)(=O)Nc2ccccc2)c1`, the Percent Effect amounted to 13.3%.
